According to PMC7819943, “Rice protein-binding microarrays: a tool to detect cis-acting elements near promoter regions in rice”:
The full ranking holds about 39,000 sequences; the median of “fluorescence intensity (a.u.)” is about 4,300, and the highest 2% start at about 39,000. The entries come from a sample that favours the highest values as a whole.

These sequences were tested against T1, OsSMF1 (Oryza sativa, UniProt Q6ZLB0 1-436) (assay: protein-binding microarray (RPBM); PBS, 2% BSA, 51.3 ng/ul salmon testes DNA, 50 uM zinc acetate, 200 nM TF, 25 C, 1 h; high values mean tight binding). Settings: protein: recombinant; tags: N-terminal polyhistidine and DsRed monomer fusion (pET32a); chain copies: 2; label: CyDye5-dUTP incorporated in the synthesized complementary strand; 3' TTTTT single-stranded linker to array surface; dsDNA, one strand shown.
T1 sequence: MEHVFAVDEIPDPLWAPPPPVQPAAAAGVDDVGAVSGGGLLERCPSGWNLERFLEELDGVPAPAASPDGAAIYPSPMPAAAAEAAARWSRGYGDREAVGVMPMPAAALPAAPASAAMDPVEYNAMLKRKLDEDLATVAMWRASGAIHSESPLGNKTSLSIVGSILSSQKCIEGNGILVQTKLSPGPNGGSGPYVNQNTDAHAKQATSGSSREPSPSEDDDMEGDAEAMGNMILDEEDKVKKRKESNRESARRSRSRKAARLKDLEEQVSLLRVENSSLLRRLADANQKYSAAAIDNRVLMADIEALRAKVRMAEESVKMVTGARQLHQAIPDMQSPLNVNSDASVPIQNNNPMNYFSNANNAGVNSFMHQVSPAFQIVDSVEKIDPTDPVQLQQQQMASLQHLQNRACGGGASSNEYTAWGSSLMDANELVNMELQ
Method in brief: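 An Axon 4000B scanner gave the binding signal as per-feature fluorescence intensity in arbitrary units. This followed washing of a custom Agilent array that had been incubated for 1 h at 25 °C with 200 nM protein in PBS, 2% BSA, salmon testes DNA and 50 µM zinc acetate. The proteins were transcription factors fused at the N-terminus to polyhistidine and DsRed, expressed in E. coli BL21-CodonPlus and purified on Ni–NTA.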

Q: Which binding signal does the source give for “CGTCGATTAATTTCCCTGGTAAATACGAAATGTTCATGGTCGGAGTCACCTAGTGCAG” here?
A: 39600 fluorescence intensity (a.u.)

Q: How did the binding signal turn out when “CCAACGTCGTACATCCCTCCACGTCATCGATCCGCGCCGCCGGAGTCACCTAGTGCAG” was run?
A: 35200 fluorescence intensity (a.u.)

Q: For “CCAAGGTAAGATGAAGCAGCAGCATTTGCATTAAACTATCCGGAGTCACCTAGTGCAG”, which binding signal is on record?
A: 60100 fluorescence intensity (a.u.)

Q: “GGGGAGCTTTGCCCCTGCGCACACTTGTCACGCTCACGCACGGAGTCACCTAGTGCAG” was tested. Which binding signal did it give?
A: 3220 fluorescence intensity (a.u.)

Q: “CCACGCTAAAATTGGAAGTTTGACTAAAATTAGAAGTTTACGGAGTCACCTAGTGCAG” was tested. Which binding signal did it give?
A: 60200 fluorescence intensity (a.u.)

Q: How did the binding signal turn out when “CGCCGCGAAGGCGCGAAGCCCCGTCACCGCGCGCGCGCGCCGGAGTCACCTAGTGCAG” was run?
A: 5540 fluorescence intensity (a.u.)

Q: “ATCTGTTAGGTATTTAATTTATTTTCTTTTGCTATGTCAGCGGAGTCACCTAGTGCAG” was tested. Which binding signal did it give?
A: 3880 fluorescence intensity (a.u.)

Q: Which binding signal does the source give for “TACTAGTGTGGACATGTTCCCCTTTTCAGGAAGATGGCAGCGGAGTCACCTAGTGCAG” here?
A: 40300 fluorescence intensity (a.u.)

Q: “CGATCTATCTTAGTTCATTCGCTGCAAATCCGACGCCTGACGGAGTCACCTAGTGCAG” was tested. Which binding signal did it give?
A: 3240 fluorescence intensity (a.u.)

Q: With “GCTTGCTTGCTTGCATCCTCCTCACATTCACCACGAGGTTCGGAGTCACCTAGTGCAG” as the sequence, how does the binding signal read?
A: 3670 fluorescence intensity (a.u.)

Q: For “TTTGACATAGATGTGTTCCTCTAATGACATAGATGTGTTCCGGAGTCACCTAGTGCAG”, which binding signal is on record?
A: 3230 fluorescence intensity (a.u.)

Q: “TTTCGGGATCCGACACGGGCTGAATCCGGCCCATCCAAACCGGAGTCACCTAGTGCAG” was tested. Which binding signal did it give?
A: 37800 fluorescence intensity (a.u.)

Q: How did the binding signal turn out when “CGCCTTCGTCCCATCTCGACCGTCCACGTGTGGCCCATCCCGGAGTCACCTAGTGCAG” was run?
A: 8200 fluorescence intensity (a.u.)

Q: For “CGCACTCAGCTTGTTCCTCTAACTGTACACAGTGGTACTTCGGAGTCACCTAGTGCAG”, which binding signal is on record?
A: 26500 fluorescence intensity (a.u.)

Q: Which binding signal does the source give for “CCCATCTACCCACCCTCCGACACGTGGGCCCCACCCCGACCGGAGTCACCTAGTGCAG” here?
A: 11000 fluorescence intensity (a.u.)

Q: With “TTTAGATGGCGGTTTTGGCTGACGTGGCACATATGTGGCTCGGAGTCACCTAGTGCAG” as the sequence, how does the binding signal read?
A: 33100 fluorescence intensity (a.u.)

Q: How did the binding signal turn out when “AGAATCGCTTATATTATGGGACGGACGTAACATATAGAAGCGGAGTCACCTAGTGCAG” was run?
A: 41100 fluorescence intensity (a.u.)

Q: How did the binding signal turn out when “GTCGTGTCGGCTGCCGATTACACTATCGGCAGTGCAGCCGCGGAGTCACCTAGTGCAG” was run?
A: 4270 fluorescence intensity (a.u.)

Q: Which binding signal does the source give for “AACGACGGCGAATTCTACCTCCCCGGGTATCTGGACCTCGCGGAGTCACCTAGTGCAG” here?
A: 42900 fluorescence intensity (a.u.)

Q: Which binding signal does the source give for “GAGATCGAACATCGATGCAGCCCCGCGTCAGGTGCCAAGTCGGAGTCACCTAGTGCAG” here?
A: 3510 fluorescence intensity (a.u.)

Q: With “AAATAGCCAAGCCATATCATCTCATCCATATCATAATCGGCGGAGTCACCTAGTGCAG” as the sequence, how does the binding signal read?
A: 3200 fluorescence intensity (a.u.)

Q: “AGAGGAGCATCTTCTCGCCTGAGATTCCGTCGACGCCATTCGGAGTCACCTAGTGCAG” was tested. Which binding signal did it give?
A: 3540 fluorescence intensity (a.u.)

Q: “CAAACAATATTCTTTTGTGACTAGATCAAGCCGTAGTGTTCGGAGTCACCTAGTGCAG” was tested. Which binding signal did it give?
A: 3650 fluorescence intensity (a.u.)

Q: “GATCAAACCAGCGGCAGATGAGGGCGCAAAGAGAAAGAGCCGGAGTCACCTAGTGCAG” was tested. Which binding signal did it give?
A: 4210 fluorescence intensity (a.u.)

Q: For “ATCCCCGGTCATCTCGCCTCGTCTCGTCCCGTCCCTGCGCCGGAGTCACCTAGTGCAG”, which binding signal is on record?
A: 3460 fluorescence intensity (a.u.)

Q: How did the binding signal turn out when “TTTGCTCGTTGGCAGCGGCCAGCAGGCACGTGTAACGGCGCGGAGTCACCTAGTGCAG” was run?
A: 4190 fluorescence intensity (a.u.)

Q: “ATTAGTATTCCCTCCCATCATTAATATATGACGTTAGTGTCGGAGTCACCTAGTGCAG” was tested. Which binding signal did it give?
A: 4550 fluorescence intensity (a.u.)

Q: “TGTTTGGACATATGCATGGAGCATTAAATGTGGATGAAAACGGAGTCACCTAGTGCAG” was tested. Which binding signal did it give?
A: 4350 fluorescence intensity (a.u.)

Q: With “TTTCGGTCATGAAAACTCAGGACCAAATTTCATCCAAATACGGAGTCACCTAGTGCAG” as the sequence, how does the binding signal read?
A: 29300 fluorescence intensity (a.u.)

Q: Which binding signal does the source give for “CACACGCCAACCCGGCCCCACACGTCAGCCACTCCCACTGCGGAGTCACCTAGTGCAG” here?
A: 7300 fluorescence intensity (a.u.)

Q: For “GGTGTGAGTGTGATGTTGCTCGTGTAATGATGCGTGTGCGCGGAGTCACCTAGTGCAG”, which binding signal is on record?
A: 5000 fluorescence intensity (a.u.)

Q: “CACCTCCCCTTCCCATCCCAACCGGCCAACCCTCCCCACCCGGAGTCACCTAGTGCAG” was tested. Which binding signal did it give?
A: 13900 fluorescence intensity (a.u.)

Q: Which binding signal does the source give for “AAGCTTTGCATTTGGGCGCTGGGCATGTCAGCGTCCGGTTCGGAGTCACCTAGTGCAG” here?
A: 4440 fluorescence intensity (a.u.)

Q: “TTATTGGTGGATGCCTCTGAGTCGGATGTGGGTCGTACAACGGAGTCACCTAGTGCAG” was tested. Which binding signal did it give?
A: 3660 fluorescence intensity (a.u.)

Q: Which binding signal does the source give for “CCCTGTCCTGAAACGCCGTGACGGCTTCTCCTTCTCCCTCCGGAGTCACCTAGTGCAG” here?
A: 8960 fluorescence intensity (a.u.)

Q: How did the binding signal turn out when “ACATTCTAGCCATTCATTCTTCACACCTCATTTAATCCTACGGAGTCACCTAGTGCAG” was run?
A: 3280 fluorescence intensity (a.u.)

Q: With “ACAAACCGAGGAGGAGGAGGAGGGCCCACCAGCCACCACGCGGAGTCACCTAGTGCAG” as the sequence, how does the binding signal read?
A: 3310 fluorescence intensity (a.u.)

Q: How did the binding signal turn out when “CACTGCCCATTCGCCACGTCCCCTAACGCTCCAGGTTTATCGGAGTCACCTAGTGCAG” was run?
A: 11800 fluorescence intensity (a.u.)

Q: “GTAGCTGTTAAGTTCCATCTCGTCAGCAGCTGCCTGCAGACGGAGTCACCTAGTGCAG” was tested. Which binding signal did it give?
A: 3210 fluorescence intensity (a.u.)

Q: With “TGGAGTAAACGATGAATACATGTTATAATAGTGTAGATTGCGGAGTCACCTAGTGCAG” as the sequence, how does the binding signal read?
A: 65100 fluorescence intensity (a.u.)

Q: With “TGCTGAGTGAGTGATGAGTGTGCGAATGTGTGATCGATCGCGGAGTCACCTAGTGCAG” as the sequence, how does the binding signal read?
A: 3860 fluorescence intensity (a.u.)

Q: “TCATCCCCTGATCGTCATCAGCATTCTCACCGTCGGCGCTCGGAGTCACCTAGTGCAG” was tested. Which binding signal did it give?
A: 4690 fluorescence intensity (a.u.)
